Measurements reported in PubChem BioAssay AID1851 (National Center for Advancing Translational Sciences (NCATS), 2009).
Screen size: about 16,000 compounds; about 2,600 (16%) were called active. Inconclusive results (about 20%) are left out. Calls come from the whole dose curve; as a rule, active = well fitted curve in the direction sought with a large enough effect; inconclusive = small, poorly fitted or top-dose-only effect, or effect the other way; inactive = no such curve, though single readings can be large or run the other way. Only a sample is shown.

Target: Cytochrome P450 2D6 (Homo sapiens) (UniProt P10635)
Experiment: Cytochrome panel assay with activity outcomes
Conditions: recombinant CYP, pro-luciferin dealkylation, luminescence, p450-cyp2d6; series mostly up to 57.1 µM; activity, negative = inhibition: at the top concentration
% is set by controls: 0 for no effect and ±100 for the full control effect.

Sequence of Cytochrome P450 2D6 (Homo sapiens) (P10635 whole entry, looked up): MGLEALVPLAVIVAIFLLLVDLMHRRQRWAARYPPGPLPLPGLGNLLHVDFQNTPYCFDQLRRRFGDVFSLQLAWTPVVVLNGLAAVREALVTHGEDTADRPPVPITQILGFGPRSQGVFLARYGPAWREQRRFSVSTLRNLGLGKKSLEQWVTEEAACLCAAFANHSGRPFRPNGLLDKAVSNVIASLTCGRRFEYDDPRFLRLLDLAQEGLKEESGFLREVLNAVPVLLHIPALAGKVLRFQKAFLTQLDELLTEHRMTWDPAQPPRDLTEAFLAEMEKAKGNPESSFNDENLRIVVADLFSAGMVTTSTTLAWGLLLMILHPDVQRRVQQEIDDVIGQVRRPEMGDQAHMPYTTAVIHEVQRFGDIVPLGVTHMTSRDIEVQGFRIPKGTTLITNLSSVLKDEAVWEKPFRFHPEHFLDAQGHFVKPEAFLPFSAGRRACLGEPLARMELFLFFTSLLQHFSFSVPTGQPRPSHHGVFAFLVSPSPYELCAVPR

| Compound | activity, negative = inhibition | AC50 |
| --- | --- | --- |
| C#CCSc1nnc(-c2cc3c(C(F)(F)F)nn(C)c3s2)n1C | -7.93% (inactive) | – |
| COc1ccc(COC(=O)N/N=C2/C[C@@H](O)[C@@H](O)[C@@H]3[C@H]4C(=O)N(c5ccc(F)cc5F)C(=O)[C@@H]4CC[C@@H]23)cc1 | -3.12% [at 11.4 µM] (inactive) | – |
| CN(C(=O)c1cnc(N2CCN(c3ncccn3)CC2)c2ccccc12)c1ccc(Cl)cc1 | – | 12.6 µM (active) |
| N#CCCn1c(=O)c(-c2ccc(F)cc2)nc2cnc(Oc3cccc(Cl)c3)nc21 | 1.43% (inactive) | – |
| CCNCc1cc(OCC)c(OCC(=O)NCCc2ccccc2)cc1Cl | – | 12.6 µM (active) |
| FC(F)(F)c1cccc(N2CCN(CC3CC4C=CC3C4)CC2)c1 (stereo not drawn) | – | 2.51 µM (active) |
| Cc1nc2c(ccc3nc(NC(=O)c4ccc5c(c4)OCCO5)sc32)s1 | -17.3% (inactive) | – |
| CN1/C(=C/C=C(/C#N)C(N)=O)C(C)(C)c2ccccc21 | -25.7% (inactive) | – |
| COCCn1c(=O)c(-c2ccc(Cl)cc2)nc2cnc(N3CCOCC3)nc21 | 3.63% (inactive) | – |
| O=S(=O)(N/N=C/c1ccc2c(c1)OCCO2)c1ccc(Cl)cc1 | -9.99% (inactive) | – |
| O=C(O)/C=C\C(=O)Nc1ccccn1 | 7.8% [at 11.4 µM] (inactive) | – |
| Cc1cc(Cc2cc(C)cc(C(C)(C)C)c2O)c(O)c(Cc2cc(C)cc(C(C)(C)C)c2O)c1 | -2.96% [at 11.4 µM] (inactive) | – |
| C=CCn1c(NCc2ccccc2)nc2ccccc21 | – | 0.398 µM (active) |
| COn1c(SC(C)C)nc2ccccc2c1=O | -13.7% (inactive) | – |
| O=c1cc(CN2CCN(c3ccc(F)cc3)CC2)c2cc3c(cc2o1)CCCC3 | -19.7% (inactive) | – |
| O=C(c1cc(C(F)(F)F)cc(C(F)(F)F)c1)N1CCC2(CCN(Cc3ccccc3)CC2)CC1 | -13.2% (inactive) | – |
| COc1cccc2c1[C@@H]1CN(CCCCn3c(=O)[nH]c4c(sc5ncc(-c6ccccc6)nc54)c3=O)C[C@H]1CO2 | – | 31.6 µM (active) |
| COc1cccc(CNC(=O)C2CCN(S(=O)(=O)N3CCCCC3)CC2)c1 | -15.4% (inactive) | – |
| O=C(Nc1ccccc1N1CCN(C(=O)c2ccc(Cl)cc2)CC1)c1cc(Br)ccc1Cl | -24.3% (inactive) | – |
| COc1cccc(Cn2c(=O)c(-c3cn(C)c4ccccc34)nc3cnc(N4CCOCC4)nc32)c1 | -6.4% (inactive) | – |
| CN1CCN(c2ncc3nc(-c4cccs4)c(=O)n(CCc4ccccc4)c3n2)CC1 | -7.46% (inactive) | – |
| O=C(Nc1ccccc1N1CCN(C(=O)c2ccccc2)CC1)c1cc(Br)ccc1Cl | -14.4% (inactive) | – |
| CCC(=O)Nc1cccc(NC(=O)CSc2nnnn2Cc2ccccc2)c1 | -19.3% (inactive) | – |
| COc1ccccc1CNc1ncnc2ccc(-c3ccoc3)cc12 | – | 3.16 µM (active) |
| C=CC[C@@H](C(=O)O)c1ccccc1 | 1.94% [at 11.4 µM] (inactive) | – |

| Compound | activity, negative = inhibition | AC50 |
| --- | --- | --- |
| O=C(CN1C(=O)NC2(CCCCCC2)C1=O)N1CCN(S(=O)(=O)c2ccc(Cl)cc2)CC1 | -19.7% (inactive) | – |
| CC(C)CO/N=C1/C[C@@H](O)[C@@H](O)[C@@H]2[C@@H]3C(=O)N(C[C@@H]4CCCO4)C(=O)[C@H]3CC[C@@H]12 | 17.5% [at 11.4 µM] (inactive) | – |
| COc1ccc(C2=NOC(C(=O)NCCN3CCOCC3)C2)cc1 (stereo not drawn) | 2.38% (inactive) | – |
| Nc1ncnc2c1ncn2[C@H]1O[C@@H](C(=O)OCCO)[C@@H](O)[C@H]1O | 17% [at 11.4 µM] (inactive) | – |
| COCCN(C(=O)C(C)C)c1nnc(-c2ccc(C)cc2)s1 | 20.1% (inactive) | – |
| O=C(SCc1cccc2ccccc12)c1ccc(Cl)cc1 | -11.2% [at 11.4 µM] (inactive) | – |
| O=C(NC1CCCCC1)C12CC3CC(C1)CC(n1cncn1)(C3)C2 | – | 11.2 µM (active) |
| CCOc1ccc(N2CC(C(=O)NCc3cccc(C)c3)CC2=O)cc1 (stereo not drawn) | 6.93% (inactive) | – |
| COc1ccc(NC(=O)c2cc(S(=O)(=O)N3CCS(=O)(=O)CC3)ccc2Cl)cc1 | 8.12% (inactive) | – |
| Fc1ccc(SCCc2ccncc2)cc1 | – | 5.01 µM (active) |
| CCCNC(=O)OC[C@@H]1O[C@H](CCO/N=C(\C)CCN2CCCc3nc(C)c(C)cc32)C=C[C@@H]1Oc1ccc(OC)cc1 | -18.3% [at 11.4 µM] (inactive) | – |
| CS(=O)(=O)N1CCC2(CC1)CN(Cc1cc(C(F)(F)F)cc(C(F)(F)F)c1)C2 | – | 0.398 µM (active) |
| Cc1ccccc1C(=O)N1CCN(c2ccc([N+](=O)[O-])c(NCc3ccco3)c2)CC1 | -21.7% (inactive) | – |
| O=C(O)c1ccccc1/C=N\N=C1c2ccccc2-c2ccccc21 | 16.6% [at 11.4 µM] (inactive) | – |
| COc1ccc(-n2c(=O)c(-c3ccc(F)cc3)nc3cnc(N4CCOCC4)nc32)cc1 | -6.08% (inactive) | – |
| CO[C@H]1COC(=O)C/C=C\[C@@H](C)[C@H](OC)COC(=O)[C@H]2CCCN2C(=O)C/C=C\[C@@H]1C | 18.5% [at 11.4 µM] (inactive) | – |
| O=c1c(-c2cccs2)nc2cncnc2n1C1CC1 | – | inactive |
| Cc1cccc2nc(C(F)(F)F)nc(=O)n12 | 37.5% (inactive) | – |
| COc1ccccc1CN(Cc1cc2cc(C)cc(C)c2[nH]c1=O)Cc1nnnn1CC1CCCO1 (stereo not drawn) | -28.2% (inactive) | – |
| COC(=O)C1=C(C)C(c2ccc(OC)cc2)NC(=S)N1 (stereo not drawn) | -7.77% (inactive) | – |
| O=C(NC1CCN(Cc2ccccc2)CC1)c1ccc(I)cc1 | – | 12.6 µM (active) |
| Cn1c(C(F)(F)F)nc2c(=O)oc3ccccc3c21 | – | inactive |
| COc1ccc(-c2coc3cc4oc(=O)cc(C)c4cc23)cc1F | -4.68% (inactive) | – |
| CCOc1ccc(OCCOCCN2CCc3ccccc3C2)cc1 | – | 1.12 µM (active) |
| Cc1ccc(CSC(N)=Nc2ccccc2)cc1C | – | 0.794 µM (active) |

| Compound | activity, negative = inhibition | AC50 |
| --- | --- | --- |
| COc1cccc(-c2cc(C(F)(F)F)nc(N3CCCCC3)n2)c1 | -11.8% (inactive) | – |
| CCc1ccc(-c2cc(C(F)(F)F)n3nc(C(=O)Nc4cnn(Cc5ccccc5C)c4)cc3n2)s1 | 9.44% (inactive) | – |
| Nc1cc(S(=O)(=O)O)cc2ccc(S(=O)(=O)O)cc12 | -8.48% [at 11.4 µM] (inactive) | – |
| O=c1oc(-c2ccco2)nc2c1cnn2-c1ccccc1 | -9.11% (inactive) | – |
| Cc1sc2ncnc(OCC(=O)NC(C)C)c2c1C | -7.35% (inactive) | – |
| CCn1c(SCC(=O)Nc2sc3c(c2C(N)=O)CCC(C)C3)nnc1-c1ccco1 (stereo not drawn) | 6.66% (inactive) | – |
| Nc1ccc(CCNc2ncnc3c2ncn3[C@@H]2O[C@@H](CO)[C@H](O)[C@@H]2O)cc1 | -4.1% (inactive) | – |
| O=C(c1cc(C(F)(F)F)cc(C(F)(F)F)c1)N1CCC2(CC1)CN(c1ccncc1)C2 | -15.3% (inactive) | – |
| C[C@@]12CC(=O)[C@@H]3[C@@H](CCC4=CC(=O)CC[C@]43C)[C@@H]1CC=C2CC(=O)O | 17.8% [at 11.4 µM] (inactive) | – |
| CCc1nnc(SCc2ccc(OC(C)C)cc2)n1N | -55.5% (inactive) | – |
| Cc1cnc(CNc2cc(-c3ccoc3)ncn2)cn1 | 9.36% (inactive) | – |
| CN(Cc1ccco1)c1ncncc1-c1ccc2c(c1)OCO2 | – | 1.26 µM (active) |
| NCCCCCCCCCCN | 4.93% (inactive) | – |
| O=C(Nc1ccccc1)/C(=C\c1ccc2c(c1)OCO2)NC(=O)c1ccco1 | – | 15.8 µM (active) |
| Clc1ccc(/C=N/Nc2nnc(-c3ncc[nH]3)c3ccccc23)cc1 | -28.8% (inactive) | – |
| CCC(C)(C)n1nnnc1C(c1cc2cc3c(cc2[nH]c1=O)OCO3)N1CCCCC1 (stereo not drawn) | -25.4% (inactive) | – |
| COc1cc(/C=C2/C(=N)N3C=CSC3=NC2=O)ccc1OCCCOc1c(C)cccc1C | -27.4% (inactive) | – |
| O=S(=O)(c1ccc(Br)cc1)N1CCN(S(=O)(=O)c2ccc(Br)cc2)CC1 | -1.87% [at 11.4 µM] (inactive) | – |
| COc1cc(-c2nnc(COC(=O)c3c4c(nc5ccccc35)CCCC4)o2)cc(OC)c1OC | 22.5% (inactive) | – |
| N=C(N)SCCc1ccc(OCc2ccc([N+](=O)[O-])cc2)cc1 | -2.73% (inactive) | – |
| Cc1ccc(C)c(-c2nn(-c3cc(N4CCN(CCO)CC4)ccc3[N+](=O)[O-])c(=O)c3ccccc23)c1 | -4.67% (inactive) | – |
| CCNc1ncc2nc(-c3ccc(F)cc3)c(=O)n(-c3ccccc3)c2n1 | – | 0.1 µM (active) |
| N#Cc1cc(-c2ccc(Cl)cc2)cnc1Sc1ccc(F)cc1 | 12.5% (inactive) | – |
| COc1ccc(-c2nc3cnc(Nc4ccccc4)nc3n(CCC#N)c2=O)cc1 | 6.64% (inactive) | – |
| COc1cc(CNCCN2CCOCC2)ccc1OCc1ccccc1Cl | – | 11.2 µM (active) |

| Compound | activity, negative = inhibition | AC50 |
| --- | --- | --- |
| c1ccc(-c2c3ccccc3nc3[nH]c4ccccc4c23)cc1 | -3.6% (inactive) | – |
| Nc1nonc1-c1nc2ccccc2n1Cc1ccc(F)cc1Cl | 0.412% (inactive) | – |
| c1ncc(-c2ccc3c(c2)OCO3)c(NCCc2cnc[nH]2)n1 | – | 2.51 µM (active) |
| O=C(O)CSc1cc(C(F)(F)F)nc(-c2ccccn2)n1 | -6.18% (inactive) | – |
| C=C1CCO[C@@]2([C@H](O)[C@@](C)(O)CO)NC(=O)[C@]1(O)NC2=O | 9.37% [at 11.4 µM] (inactive) | – |
| N#Cc1cccc(-c2nc(Nc3ccccc3)c3ccccc3n2)c1 | 9.28% (inactive) | – |
| Fc1ccc(Nc2ccnc(-c3ccc4c(c3)OCO4)n2)cc1 | – | 10 µM (active) |
| COc1cccc(-c2nc(NCCNC(C)=O)c3ccccc3n2)c1 | – | 3.98 µM (active) |
| Cc1ccc(S(=O)(=O)NNc2ccccc2)cc1 | – | 7.94 µM (active) |
| CCCCC1(C)OC(=O)C(=Cc2ccc(N(C)C)cc2)C(=O)O1 (stereo not drawn) | 0.664% (inactive) | – |
| CS(=O)(=O)Nc1cccc(-c2cncnc2-n2ccnc2)c1 | -7.9% (inactive) | – |
| Cc1ccc(C(C(=O)NC2CCCCC2)N2CCN(C(=O)c3ccco3)CC2)cc1 (stereo not drawn) | -0.541% (inactive) | – |
| Cc1cccn2c(/C=N/OCc3cccc(F)c3)c(-c3ccc(Cl)cc3)nc12 | -23.8% (inactive) | – |
| c1ccc(CCNc2ccccn2)nc1 | -8.12% [at 11.4 µM] (inactive) | – |
| CC(C)(C)CC(=O)NC(=S)N1CCCCCC1 | 6.83% (inactive) | – |
| Cc1cnc(CNc2ncncc2-c2ccc(C(=O)N(C)C)cc2)cn1 | 2.19% (inactive) | – |
| Nc1ccccc1S(N)(=O)=O | -5.43% [at 25.6 µM] (inactive) | – |
| CCc1ccccc1NC(=O)CSc1nc(-c2ccccc2)nn1C(=O)c1cccc([N+](=O)[O-])c1 | – | 10 µM (active) |
| O=C(NCCCN1CCc2ccccc2C1)C1CCN(S(=O)(=O)N2CCCC2)CC1 | – | 7.94 µM (active) |
| C=C[C@@]1(C)CC(=O)[C@@]2(O)[C@@]3(C)[C@@H](O)CCC(C)(C)[C@@H]3[C@H](OC(=O)CCN(C)C)[C@H](OC(C)=O)[C@@]2(C)O1 | -4.44% (inactive) | – |
| CCOC(=O)c1c(O)[nH]c(=O)c(CC)c1C | -17.9% [at 11.4 µM] (inactive) | – |
| CCS(=O)(=O)N1CCC(C(=O)NCc2ccccc2OC)CC1 | -5.28% (inactive) | – |
| CCC/C=C(\CCC)C(NC(=O)c1ccc(-c2ccccc2)cc1)c1ccc(C(=O)OC)cc1 (stereo not drawn) | 2.92% (inactive) | – |
